High-throughput results deposited in PubChem BioAssay by National Center for Advancing Translational Sciences (NCATS).
Methyltransferases = Primary Screen for Target Class Profiling of Small Molecule Inhibitors of Methyltransferases. purified enzyme, MTase-Glo SAH luminescence; active compounds read low. calls only at 40 µM. 25,000 tested, 3.9% active; call rule not given here
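Each enzyme was reacted with SAM and its substrate, with compounds tested once at 40 uM; SAH formed was read by MTase-Glo luminescence.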
MTase-Glo ctr = detection enzyme interference, methyltransferase counter-screen | shares compounds with Methyltransferases | MTase-Glo coupled enzymes, SAH conversion luminescence, no MTase | Potency, µM (titrated, usually from 57.3 µM), most hits filed as inhibitors | 180 tested, 6% active; active = well fitted inhibition curve with a large enough effect
Hits are given with their value; 0 = inactive; + = active, no number. The sample as a whole holds a higher share of hits than the screen did.

SMILES | Methyltransferases | others
COC(=O)CNC(=O)NCCc1ncc(C)n1C1CCCC1 | 0
COc1cccc(C(=O)NCC2CCCN(Cc3ccccn3)C2)c1OC (stereo unspecified) | 0
Cc1ccc(NC(=O)N2CCn3cccc3C2C)cc1C (stereo unspecified) | 0
COc1ccc(N2C(=O)c3cc4ccccc4n3CC2(C)C(=O)NC2CCCC2)cc1 (stereo unspecified) | 0
O=C(Nc1ccc(Oc2ccnc3[nH]ccc23)c(F)c1)c1cccn(-c2ccc(F)cc2)c1=O | 0
CC1(C(=O)NC2CCCCC2)Cn2c(nc3ccccc32)C(=O)N1Cc1ccccc1Cl (stereo unspecified) | 0
CCOC(=O)c1cc2n(n1)CC(C)(C(=O)NCc1ccc(Cl)cc1)N(Cc1cccc(C)c1)C2=O (stereo unspecified) | 0
COCCn1ccc2c(C3=CCOCC3)nc(-c3cccc4[nH]ccc34)cc21 | + | MTase-Glo ctr=0
CC1CCN(S(=O)(=O)c2ccc3c(ccn3CCC(=O)NC3CCCc4ccccc43)c2)CC1 (stereo unspecified) | 0
CCc1ccccc1NC(=O)Cn1nc2n(CC(C)C)c(=O)c3ccc(C(=O)NC(C)C)cc3n2c1=O | 0
Cn1c(=O)n(C)c2cc(S(=O)(=O)N3CCN(c4ccccc4)CC3)c(Cl)cc21 | 0
COc1cccc(N2C(=O)NC(=NC3CCCCC3)C23CCCN(CC2CCCCC2)C3)c1 (stereo unspecified) | + | MTase-Glo ctr=0
COc1ccc(C(=O)N2CCC(n3c(C)cnc3-c3ccncc3)C2)c(OC)c1 (stereo unspecified) | 0
CC(C)(C)c1nn2c(SCC(=O)Nc3cccc(F)c3)nnc2[nH]c1=O | 0
CC(CN1C(=O)c2cc3ccccc3n2CC1(C)C(=O)NCc1ccccc1)c1ccccc1 (stereo unspecified) | 0
CN1C(=O)c2cc(C(=O)NCCC3=CCCCC3)nn2CC1(C)C(=O)NCc1ccc(F)cc1 (stereo unspecified) | 0
COc1ccc(N2C(=O)c3cc(-c4cccs4)nn3CC2(C)C(=O)NC2CCCCC2)cc1Cl (stereo unspecified) | 0
CN(C)c1nc2c(c(N3C[C@@H](CN4CCCC4)[C@@H](CO)C3)n1)CCCC2 | + | MTase-Glo ctr=14µM
Cn1nccc1-c1cc2c(cn1)CN(Cc1ccncc1)CCN2 | + | MTase-Glo ctr=0
CCOC(=O)c1cc2n(n1)CC(C)(C(=O)NC1CCCCCC1)N(c1ccc(CC)cc1)C2=O (stereo unspecified) | 0
CCCN1C(=O)c2ccc(-c3ccccc3)n2CC1(C)C(=O)NC1CCCCCC1 (stereo unspecified) | 0
C=CCn1c(=O)c2ccc(C(=O)NCC(C)C)cc2n2c(=O)n(CC(=O)NC3CCCC3)nc12 | 0
Cc1ccc(CN2C(=O)c3nc4ccccc4n3CC2(C)C(=O)NC2CCCCC2C)cc1 (stereo unspecified) | 0
COc1cc(Nc2nc3c(s2)CCCC3c2ccccc2)ccc1-n1cnc(C)c1 (stereo unspecified) | 0
CC(C)(C)c1cc2n(n1)CC(C)(C(=O)NC1CCCCC1)N(Cc1ccccc1F)C2=O (stereo unspecified) | 0
SMILES | Methyltransferases | others
Cc1cccc(N2C(=O)c3cc4occc4n3CC2(C)C(=O)NC2CCCCCC2)c1C (stereo unspecified) | 0
CCOc1ccccc1NC(=O)N1Cc2c(sc3c2CCCC3)-n2cccc2C1c1cccc(F)c1 (stereo unspecified) | 0
O=C(O)c1cc([N+](=O)[O-])ccc1NCCCc1ccccc1 | 0
CC1CCCC(NC(=O)C2(C)Cn3c(ccc3-c3ccco3)C(=O)N2Cc2cccs2)C1C (stereo unspecified) | 0
Cc1noc2c(N3CCOCC3)cc(-c3cccs3)nc12 | + | MTase-Glo ctr=0
Cc1cc(C)cc(N2C(=O)c3cc(C(C)(C)C)nn3CC2(C)C(=O)NCc2ccccc2)c1 (stereo unspecified) | 0
COCCCNC(=O)C1(C)Cn2nc(-c3ccccc3)cc2C(=O)N1Cc1ccccc1OC (stereo unspecified) | 0
CNS(=O)(=O)CCc1ccc2[nH]cc(C3CCN(C)CC3)c2c1 | 0
COc1ccc(CN2C(=O)c3cc(-c4ccc(OC)cc4)nn3CC2(C)C(=O)NCc2ccccc2)cc1 (stereo unspecified) | 0
CCC(C)NC(=O)c1ccc2c(=O)n(CC(C)C)c3nn(CC(=O)Nc4ccccc4C)c(=O)n3c2c1 (stereo unspecified) | 0
Cc1cccc(OCC(=O)Nc2ccc3c(c2)C(=O)N(C)C2=NCCN23)c1 | 0
c1ccc(CN2CCNc3cnc(Nc4ccc(N5CCOCC5)cc4)cc3C2)cc1 | + | MTase-Glo ctr=0
O=C(CCn1ccc2cc(S(=O)(=O)N3CCCCC3)ccc21)NCCc1ccccc1Cl | 0
COc1ccc2c(c1)C(CN1CCN(c3ccc4oc(C(=O)O)cc4c3Cl)CC1)=CC(C)(C)CO2 | + | MTase-Glo ctr=0
COc1ccc(-c2cc(C(=O)NCc3cccnc3)c3c(c2)N(C)CCO3)cc1OC | + | MTase-Glo ctr=0
Cc1ccc(C(=O)Cn2nc3n(C)c(=O)c4ccc(C(=O)NC5CCCCC5)cc4n3c2=O)c(C)c1 | 0
COc1ccc(NC(=O)Cn2nc3n(Cc4ccccc4)c(=O)c4ccccc4n3c2=O)cc1 | 0
COc1c2c(c(C)c3c1C(=O)OC3)O[C@@]1(C)CC(O)C(C(C)(C)O)[C@](C)(CCC(=O)O)[C@H]1C2 (stereo partly specified) | 0
CC(C)CCNC(=O)C1(C)Cn2c(cc3ccccc32)C(=O)N1Cc1ccc(Cl)cc1 (stereo unspecified) | 0
Cc1nn(-c2ccccc2)c2c1C(C1CC1)N(C1CCN([S+](=O)([O-])c3ccccc3)C1)C2=O (stereo unspecified) | 0
Cn1cc(CN2CCCC(COc3ccccc3C(=O)N3CCCCC3)C2)c2ccccc21 (stereo unspecified) | + | MTase-Glo ctr=0
Cn1cc(-c2ccncc2)cc1C(=O)N1CCN(c2ccc(F)cc2)CC1 | 0
O=C(NCCc1ccccc1)c1ccc(CN2C(=O)CCn3nc(-c4cccc(Cl)c4)cc32)cc1 | 0
CCCn1c(=O)c2ccc(C(=O)NC3CCCC3)cc2n2c(=O)n(Cc3ccc(Cl)cc3)nc12 | 0
O=C(CCc1nnc2n(Cc3ccc(Cl)cc3)c(=O)c3ccccc3n12)Nc1ccc(F)cc1 | 0
SMILES | Methyltransferases | others
CCCN1C(=O)c2c(C(=O)NCc3ccc(N(C)C)cc3)ncn2CC1(C)C(=O)NCc1ccc(OC)cc1 (stereo unspecified) | 0
Nc1nnc(-c2cccc(Cl)c2Cl)c(N)n1 | 0
CCCNC(=O)CCc1ccnc(N2CCCC2)c1 | 0
CC1=C[C@@H](CN(CC2CC2)CC2CC2)[C@H](C(C)C)C[C@H]1Cc1nc2ccncc2[nH]1 | + | MTase-Glo ctr=35µM
CC1(C(=O)NC2CCCCCC2)Cn2nc(-c3ccco3)cc2C(=O)N1Cc1cccc(F)c1 (stereo unspecified) | 0
COc1ccccc1CNC(=O)C1c2c(n(C)c3ccccc23)SCC(=O)N1c1ccc(C(C)C)cc1 (stereo unspecified) | 0
O=C(Nc1ccc2ncnc(N3CCCCC3)c2c1)c1cc(F)ccc1F | + | MTase-Glo ctr=5.4µM
Nc1nc(C2CC(O)C2)cc(N2CC(N3CCOCC3)C2)n1 (stereo unspecified) | 0
CC(C)CNC(=O)c1ccc2c(=O)n(C(C)C)c3nn(CC(=O)NC(C)(C)C)c(=O)n3c2c1 | 0
COc1ccc(-c2cc3n(n2)CC(C)(C(=O)NCc2ccccc2)N(c2ccc(C)c(C)c2)C3=O)cc1 (stereo unspecified) | 0
CCCn1c(=O)c2ccccc2n2c(=O)n(CC(=O)c3ccc(Br)cc3)nc12 | 0
O=C(C1CCC1)N1CCC(Cc2nncn2Cc2ccccc2)CC1 | 0
